Data as given in ChEMBL document CHEMBL3988442, “University of Dundee, Small-Polar-MMV Screening Library” (2021).
The campaign covered roughly 48,000 compounds. About 13,000 (27%) showed an effect of 50% or more. Some of the results follow.

system: Wolbachia pipientis; test: Anti-Wolbachia Cell-Based Screen; assay type: functional; design: scale not given: in the data most compounds retested in dose-response had high values; details: 5 µM

Row | SMILES | Percent Effect
1 | O=C1CSC(c2ccc(O)c(Cl)c2)c2c(n(C3CCOCC3)[nH]c2=O)N1 (centres undefined) | 12.23%
2 | Cc1cccnc1CN1CCC2(CC(Nc3ccncn3)C2)C1 (centres undefined) | 130.7%
3 | COCCNC(=O)c1cn(C(C)(C)C)c2ncccc12 | 1.004%
4 | CC(c1ccc(F)cc1)N1CCN(Cc2ccc(C#N)cc2)CC1 (centres undefined) | 26.99%
5 | CC(C)c1nccc([C@H]2C[C@@H]3CCN(Cc4ccco4)C[C@H]3O2)n1 | -3.761%
6 | O=C1N(Cc2ccccn2)C[C@H]2CN(C3CCOCC3)CCN12 | 0.5644%
7 | CN1CCC(N2CCN3C(=O)NC[C@H]3C2)CC1 | -3.981%
8 | COc1ccccc1CC(C)N(C)CCS(C)(=O)=O (centres undefined) | -4.195%
9 | COc1cccc2c(=O)n(C3CCCNC3)cnc12 (centres undefined) | -0.6392%
10 | Cc1nc(O)cc(CN2CC=C(c3cnn(C(C)(C)C)c3)CC2)n1 | 6.105%
11 | Fc1cccnc1N1CCOCC2(CCCNC2)C1 (centres undefined) | -2.668%
12 | O=C(CC1CC1)N1C[C@H]2CCN[C@H]2C1 | 112.4%
13 | Cc1ncc2c(c1CNC(=O)C1(C)CCCO1)CCNC2 (centres undefined) | 2.031%
14 | CC(=O)N1CCC2(CCN(CC(C)C)C2)C1 (centres undefined) | -12.71%
15 | O=C(CC1CCCC1)N1C[C@@H]2C[C@H]1CN2 | -37.69%
16 | COCCN1CCN(c2ccc(C)nn2)Cc2ccc(C)nc21.O=C(O)C(F)(F)F.O=C(O)C(F)(F)F | 113.9%
17 | COc1cc(CNCC(O)c2ccc(F)c(F)c2)cc2c1OCO2 (centres undefined) | -3.918%
18 | Cc1cnc(N2CCCC3(CCCN3CC(=O)N(C)C)C2)nc1.O=C(O)C(F)(F)F (centres undefined) | -1.71%
19 | Oc1ccc(N2CCN(Cc3ccc(F)cc3Br)CC2)cc1 | 1.788%
20 | CC(Cc1cccc(Cl)c1)NC(=O)NCc1ncnn1C (centres undefined) | -5.872%
21 | O=C(O)C(F)(F)F.c1cnc(N2C[C@H]3CCN(Cc4ccncc4)C[C@H]3C2)nc1 | 87.9%
22 | Cc1cc(C)n2nc(C(=O)N[C@H]3C[C@H]4CN(C)CCN4C3)cc2n1 | -14.62%
23 | CCCN1CCN(Cc2nccn2CC)C(C)C1 (centres undefined) | -20.72%
24 | O=C1CSC(c2ccsc2)c2sccc2N1 (centres undefined) | 0.8024%
25 | O=C(O)C(F)(F)F.O=C(O)C(F)(F)F.c1cncc(CO[C@H]2CC[C@H]3[C@@H]2OCCN3C2CCOCC2)c1 | -9.441%

Row | SMILES | Percent Effect
26 | CC(C)CNC(=O)N1CCOC2(CCNCC2)C1 | -1.344%
27 | O=C(Nc1cccnc1)[C@H]1CN(Cc2ccco2)C[C@H]2OCC[C@@H]12.O=C(O)C(F)(F)F.O=C(O)C(F)(F)F | -18.85%
28 | Cc1noc(C)c1CN1CCO[C@H]2CN(CC3CC3)C[C@H]21.O=C(O)C(F)(F)F.O=C(O)C(F)(F)F | -4.425%
29 | COc1ccc(C(=O)C2CCCN(Cc3ccncc3)C2)c(OC)c1 (centres undefined) | -2.027%
30 | CCn1ccnc1CN1CCCN(C(=O)Cc2ccc(F)cc2)CC1 | 115.9%
31 | C[C@@H]1CN2C[C@H](O)CC2CN1Cc1ccncc1 (some centres undefined) | 148.8%
32 | Cc1cc(NC2CC3(CCN(Cc4cscn4)C3)C2)ncn1 (centres undefined) | 115%
33 | CCN1CC(=O)NCC12CCN(C(=O)c1ccno1)C2.O=C(O)C(F)(F)F (centres undefined) | -6.47%
34 | Cc1ccc([C@]2(O)CC[C@H]3CN(Cc4ccccc4F)C[C@H]32)nc1.O=C(O)CC(O)(CC(=O)O)C(=O)O | 152.5%
35 | c1ccc(CO[C@@H]2CN(Cc3ccoc3)[C@@H]3COC[C@@H]32)nc1 | 117.8%
36 | CN1C[C@H](NC(=O)c2cscn2)[C@@H]2OCCC[C@@H]21.O=C(O)C(F)(F)F | 111.9%
37 | Cc1nc(CN2CC[C@H]3[C@H]2CCN3c2ncccn2)cs1.O=C(O)C(F)(F)F.O=C(O)C(F)(F)F.O=C(O)C(F)(F)F | -7.266%
38 | Cn1nc(-c2cccs2)cc1[C@H]1CN2CC[C@H]1C[C@@H]2CNS(C)(=O)=O | -2.456%
39 | CCS(=O)(=O)N1CCc2ccc(NC(=O)Nc3cccc(C#N)c3)cc21 | 97.92%
40 | O=C(c1ccc2c(c1)COC2)N1CCC(Nc2ccccc2)CC1 | 5.047%
41 | Cc1cc(CC(=O)N2CCN(CC3CC3)[C@@H]3CS(=O)(=O)C[C@@H]32)ccc1F | 7.302%
42 | O=C1N(Cc2ccccn2)C[C@H]2CN(C3CCC3)CCN12 | -6.605%
43 | CCOCCN1C[C@@H]2CCCO[C@@H]2[C@H](NC(=O)c2cnoc2C)C1.O=C(O)C(F)(F)F | 102.3%
44 | CN(C)CCN1CCO[C@H]2CN(Cc3ccccn3)C[C@H]21.O=C(O)C(F)(F)F.O=C(O)C(F)(F)F.O=C(O)C(F)(F)F.O=C(O)C(F)(F)F | 10.34%
45 | CC(C)N1CCOCC2(CN(Cc3ccccn3)CCO2)C1.O=C(O)C(F)(F)F.O=C(O)C(F)(F)F.O=C(O)C(F)(F)F (centres undefined) | -11.42%
46 | O=C(O)C(F)(F)F.c1coc(CNc2ncc3c(n2)C2(CCNC2)COC3)c1 (centres undefined) | -4.361%
47 | CN(C)c1nccc(N2CCO[C@H]3CN(Cc4ccsc4)C[C@H]32)n1.O=C(O)C(F)(F)F | 12.89%
48 | O=C(Nc1cccnc1)[C@H]1CN(C2CCCC2)C[C@H]2OCC[C@@H]12.O=C(O)C(F)(F)F.O=C(O)C(F)(F)F | 2.861%
49 | Cc1ccccc1CC(=O)N1C[C@H]2CC[C@@H]1CN(Cc1cccnc1)C2 | 5.499%
50 | Cc1noc(C)c1CN1C[C@H](OCC2CC2)[C@H]2COC[C@H]21.O=C(O)C(F)(F)F | -11.17%

Row | SMILES | Percent Effect
51 | CCN1CCC2(CCC1=O)CN(c1nccc(N)n1)CCN2C (centres undefined) | -7.397%
52 | CC[C@]12CN3C[C@](CC)(CN(C1)C3c1[nH]c(=O)[nH]c(=O)c1C)C2=O (some centres undefined) | 112.4%
53 | COc1cc(N2C[C@H]3CN(Cc4ccccn4)C[C@H]3C2)ncn1.O=C(O)C(F)(F)F | 127.8%
54 | CCCn1cc(C(=O)NC(C(=O)O)c2ccccc2C(F)(F)F)c(C)n1 (centres undefined) | 7.837%
55 | CC[C@@H]1N(Cc2cccnc2)CCC[C@]12CCC(=O)N2C.O=C(O)C(F)(F)F.O=C(O)C(F)(F)F | 114.6%
56 | Cc1cc(CN2CC[C@H]3OCC[C@@]3(C(=O)NC(C)C)C2)no1.O=C(O)C(F)(F)F | 2.849%
57 | Cc1cc(C)nc(N2CCCC2c2cccnc2)n1 (centres undefined) | -35.57%
58 | O=C(O)C(F)(F)F.O=C(O)C(F)(F)F.c1ccc(CN2CCCC3(CCN(CC4CCCO4)CC3)C2)nc1 (centres undefined) | 98.44%
59 | CC(Cc1ccccn1)N(C)Cc1ccc2c(c1)CCO2 (centres undefined) | 27.39%
60 | CCNC(=O)CCC(=O)NC(C)Cc1ccccc1Br (centres undefined) | 15.31%
61 | CC(C)c1nc(N2CCN3CCCC3C2)c2cnn(C)c2n1 (centres undefined) | 18.47%
62 | Cc1n[nH]c2c1C(c1ccc3c(c1)OCO3)SCC(=O)N2 (centres undefined) | 118.8%
63 | CNC(=O)[C@H]1C[C@@H]2CCN(Cc3ccncc3)C[C@H]2O1.O=C(O)C(F)(F)F.O=C(O)C(F)(F)F | 103.5%
64 | Cc1cccc(CN2CC3C[C@]3(NC(=O)c3ccco3)C2)n1 (some centres undefined) | -15.21%
65 | Cc1nc(CN2CCO[C@H]3CN(C(=O)Cc4cccs4)C[C@H]32)cs1 | 2.702%
66 | COCC(=O)NC[C@H]1C[C@@H]2CCN1C[C@@H]2CN1CCc2ccccc2C1 | -3.386%
67 | CCN(Cc1cccnc1)CC1CCCO1 (centres undefined) | -10.66%
68 | Cc1ccc(O[C@@H]2C[C@H]3CN(c4ncc(F)cn4)CCN3C2)cc1.O=C(O)C(F)(F)F.O=C(O)C(F)(F)F | 83.44%
69 | CCN1CCOCC2(CCCN(C(=O)c3ccncc3F)C2)C1.O=C(O)C(F)(F)F (centres undefined) | 92.47%
70 | Cn1cc(CN2CCC3(CC2)C(=O)Nc2ccccc23)cn1.O=C(O)C(F)(F)F | -7.765%
71 | CN(C)[C@@H]1CN(C(=O)COc2cccc(F)c2)C[C@H]1O | 81.08%
72 | O=C1NCc2ccccc2CC12CCN(Cc1ccncc1Cl)C2 (centres undefined) | 100.7%
73 | COCCN1CCC2(COCc3cnc(N(C)C)nc32)C1.O=C(O)C(F)(F)F (centres undefined) | 1.083%
74 | Cn1cc(CN2CC[C@]3(C[C@H](Oc4ccccn4)CO3)C2)cn1.O=C(O)C(F)(F)F.O=C(O)C(F)(F)F | 102.3%
75 | CN1CCN(C(=O)c2cn(Cc3ccccc3)c3ncccc23)CC1 | 129.1%

Row | SMILES | Percent Effect
76 | CC(C)(C)n1cc(C2=CCN(CCc3ccccn3)CC2)cn1 | 15.47%
77 | Fc1cccc(CN2CCC3(CCN3c3ncccn3)C2)c1.O=C(O)C(F)(F)F (centres undefined) | 74.85%
78 | CNC(=O)CN1CC[C@H]2CN(C(=O)c3ccc(C)nc3)C[C@H]2C1.O=C(O)C(F)(F)F | -24.07%
79 | Cc1ccccc1-n1cc(C2=CCN(CCn3cc[nH]c3=O)CC2)cn1 | 20.16%
80 | Cn1cc(N2CC[C@@H]3CN(Cc4ccncc4)C[C@H]3C2=O)cn1.O=C(O)C(F)(F)F.O=C(O)C(F)(F)F | -47.34%
81 | Cl.NCC1(c2cccc(Br)c2)CCOCC1 | -3.113%
82 | COc1ccc(CCN)cc1-c1ccc(S(C)(=O)=O)cc1 | -7.949%
83 | Cc1cc(CN2C[C@H]3CCC[C@@]3(COCc3csc(C)n3)C2)no1.O=C(O)C(F)(F)F | 6.371%
84 | CC(C)NC(=O)[C@@H]1C[C@H]2NCC[C@H]2O1.Cl | 109.5%
85 | CN(C[C@H]1CN2CC[C@H]1C[C@@H]2CNC(=O)c1ccco1)c1ccccc1 | -3.253%
86 | CNCCc1nc2cc(F)ccc2[nH]1.Cl.Cl | -2.58%
87 | c1ccc(CCN2CCOC3(CCc4ccccc43)C2)nc1 (centres undefined) | -3.634%
88 | Cl.Cl.c1ccc(CN2CCOC3CNCC[C@H]32)cc1 (some centres undefined) | -10.82%
89 | Cc1cccc(CN2C(=O)C[C@H]3[C@@H]2CCN3Cc2nccs2)n1.O=C(O)C(F)(F)F.O=C(O)C(F)(F)F | 101.6%
90 | COc1ccccc1OCC(=O)N1CCN(Cc2noc(C)n2)CC1 | 5.502%
91 | CS(=O)(=O)c1ccc(CC(=O)N2CCN3CCNC(=O)C3C2)cc1 (centres undefined) | -12.31%
92 | COc1cc(N2CC[C@@H]3OCCN(C)[C@H]3CC2)ncn1 | 94.65%
93 | CSC1(CNC(=O)NC(C)Cc2cccc(F)c2)CCOCC1 (centres undefined) | -4.564%
94 | O=C(N[C@@H]1CN(Cc2ccccn2)[C@@H]2COC[C@@H]21)C1CCC1.O=C(O)C(F)(F)F | -10.37%
95 | Cc1csc(CN2CCC[C@]3(C[C@@H](Oc4ccccn4)CO3)C2)n1.O=C(O)C(F)(F)F.O=C(O)C(F)(F)F | 133.6%
96 | CC(C)[C@@H]1CN(C(=O)C2(c3ccccc3)CCN(C)CC2)C[C@H]1N(C)C | -1.656%
97 | CN(C)C(=O)CN1C[C@@H]2CC[C@H](C1)N(Cc1c(Cl)cncc1Cl)C2 | -12.98%
98 | O=C1CSC(c2ccncc2)c2c[nH]nc2N1 (centres undefined) | 107.2%
99 | COCCN1CCO[C@H]2[C@H](OCc3cccc(C)n3)CC[C@@H]21 | 8.918%
